Test results as given in PubChem BioAssay AID1159580 (chemical genetic matrix, 2015).
Screen size: about 5,500 compounds; about 2,000 (36%) were called active. Roughly 18% stayed inconclusive and do not appear here. No stated cut-off is given here; in the data, active means normalized growth mostly below about 0.91 (no sharp cut-off); inconclusive means no clear call, values can overlap the other calls; inactive means mostly above about 0.92. The list shows a part of the results.

Assay: chemical genetic growth profiling, strain panel (AID 1159580);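 further: tested at 20 µM; growth read once vehicle control cultures reached saturation at 30 °C; 1 = growth at the plate median or of vehicle wells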
Conditions: growth OD
[1] = S. cerevisiae deletion strains, locus YCL061C, strain MRC1, stronger effect = lower value
[2] = S. cerevisiae deletion strains, locus YHR030C, strain SLT2, stronger effect = lower value

Measured: normalized growth

COc1ccccc1Oc1ccc(C(F)(F)F)cc1NC(=O)NC(=O)c1ccccc1F
inactive: S. cerevisiae deletion strains, locus YAL013W, strain DEP1, stronger effect = lower value 0.997 | S. cerevisiae deletion strains, locus YBR229C, strain ROT2, stronger effect = lower value 1 | [1] 0.972 | S. cerevisiae deletion strains, locus YDL101C, strain DUN1, stronger effect = lower value 0.968 | S. cerevisiae deletion strains, locus YDL134C, strain PPH21, stronger effect = lower value 0.984 | S. cerevisiae deletion strains, locus YDR150W, strain NUM1, stronger effect = lower value 1.02 | S. cerevisiae deletion strains, locus YEL061C, strain CIN8, stronger effect = lower value 0.979 | S. cerevisiae deletion strains, locus YGR078C, strain PAC10, stronger effect = lower value 0.979 | [2] 1 | S. cerevisiae deletion strains, locus YHR087W, strain rtc3, stronger effect = lower value 1.06 | S. cerevisiae deletion strains, locus YJR043C, strain POL32, stronger effect = lower value 0.984 | S. cerevisiae deletion strains, locus YJR075W, strain HOC1, stronger effect = lower value 1.02 | S. cerevisiae deletion strains, locus YLR039C, strain RIC1, stronger effect = lower value 0.964 | S. cerevisiae deletion strains, locus YLR058C, strain SHM2 (second series), stronger effect = lower value 1 | S. cerevisiae deletion strains, locus YLR085C, strain ARP6, stronger effect = lower value 1.02 | S. cerevisiae deletion strains, locus YLR262C, strain YPT6, stronger effect = lower value 1.02 | S. cerevisiae deletion strains, locus YML094W, strain GIM5, stronger effect = lower value 1.02 | S. cerevisiae deletion strains, locus YMR219W, strain ESC1, stronger effect = lower value 0.994 | S. cerevisiae deletion strains, locus YMR263W, strain SAP30, stronger effect = lower value 1.01 | S. cerevisiae deletion strains, locus YNL153C, strain GIM3, stronger effect = lower value 1 | S. cerevisiae deletion strains, locus YNL298W, strain CLA4 (second series), stronger effect = lower value 0.958 | S. cerevisiae deletion strains, locus YNL322C, strain KRE1, stronger effect = lower value 0.995 | S. cerevisiae deletion strains, locus YNR030W, strain Alg12, stronger effect = lower value 1.03 | S. cerevisiae deletion strains, locus YOL006C, strain TOP1, stronger effect = lower value 0.966 | S. cerevisiae deletion strains, locus YPL055C, strain LGE1, stronger effect = lower value 1.04 | S. cerevisiae deletion strains, locus YPL241C, strain CIN2, stronger effect = lower value 0.992 | S. cerevisiae deletion strains, locus YPR135W, strain CTF4, stronger effect = lower value 0.957 | S. cerevisiae strains, strain wild type, stronger effect = lower value 0.974

O=C1[O][Bi][O]c2ccccc21
inactive: S. cerevisiae deletion strains, locus YAL021C, strain ccr4, stronger effect = lower value 1.06 | S. cerevisiae deletion strains, locus YAL026C, strain drs2, stronger effect = lower value 1.05 | S. cerevisiae deletion strains, locus YAL030W, strain snc1, stronger effect = lower value 0.972 | S. cerevisiae deletion strains, locus YBL061C, strain skt5, stronger effect = lower value 1.04 | S. cerevisiae deletion strains, locus YBR009C, strain hhf1, stronger effect = lower value 0.981 | S. cerevisiae deletion strains, locus YBR023C, strain chs3, stronger effect = lower value 1.05 | S. cerevisiae deletion strains, locus YBR171W, strain sec66, stronger effect = lower value 1.07 | S. cerevisiae deletion strains, locus YBR231C, strain swc5, stronger effect = lower value 1.02 | S. cerevisiae deletion strains, locus YBR279W, strain paf1, stronger effect = lower value 0.932 | S. cerevisiae deletion strains, locus YCL011C, strain gbp2, stronger effect = lower value 0.966 | S. cerevisiae deletion strains, locus YCL016C, strain dcc1, stronger effect = lower value 1.04 | [1] 1.05 | S. cerevisiae deletion strains, locus YCL069W, strain vba3, stronger effect = lower value 1.06 | S. cerevisiae deletion strains, locus YCR088W, strain abp1, stronger effect = lower value 1.07 | S. cerevisiae deletion strains, locus YDL005C, strain med2, stronger effect = lower value 1.05 | S. cerevisiae deletion strains, locus YDL040C, strain nat1, stronger effect = lower value 1.03 | S. cerevisiae deletion strains, locus YDR001C, strain nth1, stronger effect = lower value 1.03 | S. cerevisiae deletion strains, locus YDR069C, strain doa4, stronger effect = lower value 0.944 | S. cerevisiae deletion strains, locus YDR137W, strain rgp1, stronger effect = lower value 1 | S. cerevisiae deletion strains, locus YDR159W, strain sac3, stronger effect = lower value 0.954 | S. cerevisiae deletion strains, locus YDR297W, strain sur2, stronger effect = lower value 0.94 | S. cerevisiae deletion strains, locus YDR334W, strain swr1, stronger effect = lower value 1.05 | S. cerevisiae deletion strains, locus YDR335W, strain msn5, stronger effect = lower value 1.04 | S. cerevisiae deletion strains, locus YDR392W, strain spt3, stronger effect = lower value 1.03 | S. cerevisiae deletion strains, locus YEL003W, strain gim4, stronger effect = lower value 1.03 | S. cerevisiae deletion strains, locus YEL037C, strain rad23, stronger effect = lower value 1.03 | S. cerevisiae deletion strains, locus YEL061C, strain CIN8 (second series), stronger effect = lower value 1.02 | S. cerevisiae deletion strains, locus YER015W, strain faa2, stronger effect = lower value 0.951 | S. cerevisiae deletion strains, locus YER016W, strain bim1, stronger effect = lower value 1.05 | S. cerevisiae deletion strains, locus YER111C, strain swi4, stronger effect = lower value 1.02 | S. cerevisiae deletion strains, locus YER155C, strain BEM2 (second series), stronger effect = lower value 0.997 | S. cerevisiae deletion strains, locus YGL167C, strain pmr1, stronger effect = lower value 1.03 | S. cerevisiae deletion strains, locus YGL227W, strain vid30, stronger effect = lower value 1.05 | S. cerevisiae deletion strains, locus YGL253W, strain hxk2, stronger effect = lower value 1.05 | S. cerevisiae deletion strains, locus YHR013C, strain ard1, stronger effect = lower value 1.02 | [2] 0.996 | S. cerevisiae deletion strains, locus YHR079C, strain IRE1, stronger effect = lower value 0.985 | S. cerevisiae deletion strains, locus YHR142W, strain chs7, stronger effect = lower value 1.08 | S. cerevisiae deletion strains, locus YJL092W, strain hpr5, stronger effect = lower value 1.06 | S. cerevisiae deletion strains, locus YJL095W, strain BCK1, stronger effect = lower value 1.02 | S. cerevisiae deletion strains, locus YJL115W, strain asf1, stronger effect = lower value 1.03 | S. cerevisiae deletion strains, locus YJL129C, strain trk1, stronger effect = lower value 1.05 | S. cerevisiae deletion strains, locus YJL154C, strain vps35, stronger effect = lower value 1.04 | S. cerevisiae deletion strains, locus YJL166W, strain qcr8, stronger effect = lower value 0.937 | S. cerevisiae deletion strains, locus YJR066W, strain TOR1, stronger effect = lower value 0.925 | S. cerevisiae deletion strains, locus YKL160W, strain elf1, stronger effect = lower value 0.996 | S. cerevisiae deletion strains, locus YKR026C, strain gcn3, stronger effect = lower value 1.05 | S. cerevisiae deletion strains, locus YKR091W, strain srl3, stronger effect = lower value 1.04 | S. cerevisiae deletion strains, locus YLL001W, strain dnm1, stronger effect = lower value 1.04 | S. cerevisiae deletion strains, locus YLL026W, stronger effect = lower value 1.01 | S. cerevisiae deletion strains, locus YLL041C, strain sdh2, stronger effect = lower value 1.04 | S. cerevisiae deletion strains, locus YLR027C, strain aat2, stronger effect = lower value 1.04 | S. cerevisiae deletion strains, locus YLR113W, strain HOG1, stronger effect = lower value 1.06 | S. cerevisiae deletion strains, locus YLR221C, strain rsa3, stronger effect = lower value 1.02 | S. cerevisiae deletion strains, locus YLR258W, strain gsy2, stronger effect = lower value 1.02 | S. cerevisiae deletion strains, locus YLR262C, strain YPT6 (second series), stronger effect = lower value 1.06 | S. cerevisiae deletion strains, locus YLR320W, strain mms22, stronger effect = lower value 1.03 | S. cerevisiae deletion strains, locus YLR342W, strain FKS1, stronger effect = lower value 1.01 | S. cerevisiae deletion strains, locus YLR357W, strain rsc2, stronger effect = lower value 1 | S. cerevisiae deletion strains, locus YLR370C, strain arc18, stronger effect = lower value 1.06 | S. cerevisiae deletion strains, locus YLR384C, strain iki3, stronger effect = lower value 1.01 | S. cerevisiae deletion strains, locus YML120C, strain ndi1, stronger effect = lower value 1.03 | S. cerevisiae deletion strains, locus YMR125W, strain sto1, stronger effect = lower value 1.04 | S. cerevisiae deletion strains, locus YMR129W, stronger effect = lower value 0.96 | S. cerevisiae deletion strains, locus YMR205C, strain PFK2, stronger effect = lower value 0.985 | S. cerevisiae deletion strains, locus YMR231W, strain pep5, stronger effect = lower value 1.02 | S. cerevisiae deletion strains, locus YNL071W, strain lat1, stronger effect = lower value 1.03 | S. cerevisiae deletion strains, locus YNL183C, strain NPR1, stronger effect = lower value 0.936 | S. cerevisiae deletion strains, locus YNL248C, strain rpa49, stronger effect = lower value 1.07 | S. cerevisiae deletion strains, locus YNL322C, strain KRE1 (second series), stronger effect = lower value 1.05 | S. cerevisiae deletion strains, locus YNR049C, strain mso1, stronger effect = lower value 1.05 | S. cerevisiae deletion strains, locus YOR001W, strain rrp6, stronger effect = lower value 1.06 | S. cerevisiae deletion strains, locus YOR070C, strain gyp1, stronger effect = lower value 1.03 | S. cerevisiae deletion strains, locus YOR080W, strain dia2, stronger effect = lower value 1.05 | S. cerevisiae deletion strains, locus YOR083W, strain WHI5, stronger effect = lower value 1.03 | S. cerevisiae deletion strains, locus YOR231W, strain MKK1, stronger effect = lower value 1.02 | S. cerevisiae deletion strains, locus YOR265W, strain rbl2, stronger effect = lower value 1.04 | S. cerevisiae deletion strains, locus YOR290C, strain snf2, stronger effect = lower value 1.01 | S. cerevisiae deletion strains, locus YPL051W, strain arl3, stronger effect = lower value 0.945 | S. cerevisiae deletion strains, locus YPL078C, strain atp4, stronger effect = lower value 1.04 | S. cerevisiae deletion strains, locus YPL106C, strain sse1, stronger effect = lower value 1 | S. cerevisiae deletion strains, locus YPL240C, strain hsp82, stronger effect = lower value 1.02 | S. cerevisiae deletion strains, locus YPL256C, strain CLN2, stronger effect = lower value 1
active: S. cerevisiae deletion strains, locus YDR195W, strain ref2 1.3 [resistant] | S. cerevisiae deletion strains, locus YFR010W, strain ubp6, stronger effect = lower value 1.11 [resistant] | S. cerevisiae deletion strains, locus YGL173C, strain kem1, stronger effect = lower value 0.416 | S. cerevisiae deletion strains, locus YGL240W, strain doc1, stronger effect = lower value 1.13 [resistant] | S. cerevisiae deletion strains, locus YHR027C, strain rpn1, stronger effect = lower value 0.904 | S. cerevisiae deletion strains, locus YJL095W, strain BCK1 (second series), stronger effect = lower value 0.914 | S. cerevisiae deletion strains, locus YJL164C, strain tpk1, stronger effect = lower value 0.732 | S. cerevisiae deletion strains, locus YMR058W, strain fet3, stronger effect = lower value 0.851 | S. cerevisiae deletion strains, locus YNL209W, strain ssb2, stronger effect = lower value 0.923 | S. cerevisiae deletion strains, locus YOR106W, strain vam3, stronger effect = lower value 0.861 | S. cerevisiae deletion strains, locus YOR270C, strain vph1, stronger effect = lower value 1.35 [resistant]
